# Source: PubChem BioAssay (NCATS)
# Records with an inconclusive call do not appear. A number with no mark means an inactive call. The call rests on the fitted dose curve.
# Experiment: A High-Content qHTS Against Drug Library for the Identification of Small Molecules that Inhibit DYT1 Early Onset Primary Dystonia-Associated Cell Pathology (AID 1645839)
# Conditions: HEK293 Flp-In EGFP-delE TorsinA, punctate imaging, 48 h; series mostly up to 91.7 µM; % pathology change, negative = correction: at the top concentration
# Outline: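 Induced EGFP-delE TorsinA cells are imaged after 48 h of compound treatment. Punctate fusion-protein distribution gives the %pathology value, while nuclei counts flag toxicity. Wild-type EGFP-hTOR1A cells define the normal pattern.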
row,Structure (SMILES),"% pathology change, negative = correction [%]"
1,CC1(C)CC/C(=C/c2ccc(Cl)cc2)C1(O)Cn1cncn1 (stereo not drawn),-18.1
2,CC(C)(C)C(O)C(Oc1ccc(Cl)cc1)n1cncn1 (stereo not drawn),-16.3
3,CCO/N=C(\CC)C1=C(O)CC(c2c(C)cc(C)cc2C)CC1=O (stereo not drawn),-21.5
